Data: publication PMC5540273 (PLoS ONE, 2017)

Experiments:
Details in all cases: concentration: 1 μM, replicates: in singlicate; n = 1
[1] = test system: T1, RSK1(Kin.Dom.1-N-terminal)
T1 construct: gene RPS6KA1

[2] = test system: T2, RSK1(Kin.Dom.2-C-terminal)
T2 construct: gene RPS6KA1

[3] = test system: T3, RSK2(Kin.Dom.1-N-terminal)
T3 construct: gene RPS6KA3

[4] = test system: T4, RSK2(Kin.Dom.2-C-terminal)
T4 construct: gene RPS6KA3

[5] = test system: T5, RSK3(Kin.Dom.1-N-terminal)
T5 construct: gene RPS6KA2

[6] = test system: T6, RSK3(Kin.Dom.2-C-terminal)
T6 construct: gene RPS6KA2

[7] = test system: T7, RSK4(Kin.Dom.1-N-terminal)
T7 construct: gene RPS6KA6

[8] = test system: T8, RSK4(Kin.Dom.2-C-terminal)
T8 construct: gene RPS6KA6

S6K1 = test system: S6K1
SBK1 = test system: SBK1
SGK2 = test system: SGK2
SGK3 = test system: SGK3
SGK = test system: SGK
SIK2 = test system: SIK2
SIK = test system: SIK
SLK = test system: SLK
SNARK = test system: T9, SNARK
T9 construct: gene NUAK2

SNRK = test system: SNRK
SRC = test system: SRC
SRMS = test system: SRMS
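Further: KINOMEscan kinase panel screen.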

Row | Structure (SMILES) | %Inh [1] [%] | %Inh [2] [%] | %Inh [3] [%] | %Inh [4] [%] | %Inh [5] [%] | %Inh [6] [%] | %Inh [7] [%] | %Inh [8] [%] | %Inh (S6K1) [%] | %Inh (SBK1) [%] | %Inh (SGK2) [%] | %Inh (SGK3) [%] | %Inh (SGK) [%] | %Inh (SIK2) [%] | %Inh (SIK) [%] | %Inh (SLK) [%] | %Inh (SNARK) [%] | %Inh (SNRK) [%] | %Inh (SRC) [%] | %Inh (SRMS) [%]
1 | O=C(Nc1n[nH]c2cc(-c3ccccc3F)ccc12)C1CC1 [SB-733371] | 32 | 0 | 34 | 0 | 0 | 0 | 0 | 0 | 0 | 17 | 11 | 12 | 5 | 5 | 0 | 1 | 1 | 0 | 0 | 14
2 | COc1ccc(CNC(=O)NC2CCN(c3ccnc(Nc4ccc(F)cc4)n3)C2)cc1 (stereo not drawn) [GSK1379706] | 14 | 28 | 0 | 3 | 15 | 31 | 0 | 20 | 0 | 0 | 0 | 0 | 0 | 0 | 13 | 9 | 0 | 0 | 0 | 0
3 | Nc1ncnc2c1ncn2-c1ccc(Cl)cc1 [AH2635] | 9 | 4 | 0 | 0 | 0 | 0 | 0 | 46 | 0 | 0 | 0 | 0 | 0 | 0 | 3 | 20 | 0 | 0 | 0 | 0
4 | COc1cc(Nc2nccc(N3CCC(NC(=O)C4COc5ccccc5O4)C3)n2)cc(OC)c1OC (stereo not drawn) [GSK1379761] | 3 | 4 | 0 | 24 | 0 | 12 | 0 | 2 | 0 | 20 | 0 | 0 | 17 | 0 | 0 | 17 | 23 | 0 | 53 | 11
5 | Cc1nc(N(C)[C@H]2CN(C(=O)CC#N)CC[C@H]2C)c2cc[nH]c2n1 | 12 | 0 | 0 | 0 | 12 | 12 | 4 | 4 | 0 | 0 | 7 | 0 | 25 | 0 | 6 | 1 | 1 | 0 | 11 | 2
6 | CCc1ccc(-c2ccc3c(c2)-c2nn(C)cc2S(=O)(=O)N3C)cc1 | 2 | 41 | 15 | 63 | 10 | 32 | 0 | 21 | 22 | 0 | 0 | 0 | 0 | 0 | 0 | 12 | 0 | 0 | 0 | 46
7 | CCC(=O)c1c(-c2ccccc2)c2cc(Cl)ccc2c(=O)n1Cc1cc(S(C)(=O)=O)n(CC(N)=O)n1 | 0 | 0 | 0 | 0 | 1 | 6 | 0 | 5 | 0 | 0 | 0 | 0 | 0 | 2 | 0 | 0 | 0 | 0 | 0 | 0
8 | COc1cc2nccc(Nc3ccc(OCc4ccc(NC(C)=O)cc4)cc3)c2cc1OC.Cl [GW440135] | 0 | 0 | 19 | 0 | 4 | 0 | 2 | 0 | 9 | 5 | 0 | 0 | 2 | 4 | 0 | 3 | 0 | 0 | 14 | 20
9 | COc1ccc(-c2cc3c(C)nc(N)nc3n([C@H]3CC[C@H](OCCO)CC3)c2=O)cn1 | 0 | 9 | 0 | 0 | 16 | 12 | 0 | 23 | 0 | 0 | 0 | 17 | 0 | 5 | 18 | 0 | 0 | 0 | 8 | 1
10 | COc1ccc(-c2coc3ccc(-c4nnc(SCc5cccc(C#N)c5)o4)cc23)cc1 | 16 | 24 | 9 | 0 | 16 | 18 | 26 | 24 | 2 | 0 | 0 | 21 | 0 | 0 | 17 | 18 | 30 | 18 | 3 | 0
11 | O=c1cc(N2CCOCC2)nc2n(Cc3ccc(F)c(Cl)c3)ccn12 [GSK2297099] | 19 | 10 | 0 | 0 | 27 | 0 | 0 | 11 | 0 | 0 | 0 | 19 | 0 | 0 | 0 | 0 | 20 | 0 | 0 | 0
12 | Nc1n[nH]c2ncc(-c3ccccc3)cc12 [SB-517081] | 25 | 0 | 10 | 0 | 7 | 0 | 0 | 36 | 8 | 8 | 2 | 9 | 7 | 12 | 2 | 0 | 0 | 0 | 0 | 8
13 | Cc1cccc(-c2cc(-c3c[nH]nc3-c3ccccn3)ccn2)c1 [GW679395] | 9 | 0 | 0 | 7 | 6 | 12 | 0 | 49 | 0 | 5 | 6 | 0 | 0 | 0 | 0 | 0 | 0 | 0 | 53 | 0
14 | COc1cc2ncn(-c3cc(OCc4ccncc4)c(C(N)=O)s3)c2cc1OC [GSK336313] | 25 | 0 | 6 | 0 | 0 | 0 | 0 | 0 | 0 | 24 | 0 | 3 | 0 | 0 | 0 | 43 | 4 | 0 | 0 | 0
15 | O=C(NCCNc1ccnc(Nc2ccc(F)cc2)n1)Nc1ccc2c(c1)OCO2 [GSK1379882] | 15 | 22 | 14 | 30 | 0 | 0 | 0 | 12 | 0 | 6 | 13 | 7 | 12 | 0 | 0 | 0 | 1 | 0 | 0 | 0
16 | COc1ccc(-c2cc3c(C)nc(N)nc3n([C@H]3CC[C@H](O)CC3)c2=O)cn1 | 6 | 0 | 0 | 0 | 0 | 0 | 0 | 0 | 0 | 0 | 0 | 0 | 0 | 0 | 0 | 0 | 0 | 0 | 0 | 0
17 | COC(=O)c1c(-c2ccccc2)c2cc(Br)ccc2c(=O)n1Cc1ccc(NC(=O)CCC(=O)O)cc1 | 0 | 5 | 0 | 29 | 16 | 15 | 0 | 26 | 0 | 1 | 18 | 0 | 6 | 0 | 6 | 1 | 0 | 0 | 25 | 0
18 | CCCC(=O)Nc1n[nH]c2ncc(-c3cccc4ccccc34)cc12 [SB-642057] | 26 | 24 | 14 | 0 | 0 | 0 | 0 | 15 | 16 | 7 | 0 | 26 | 0 | 0 | 0 | 14 | 0 | 0 | 0 | 4
19 | COc1cccc(-n2cnc3c(N)ncnc32)c1 [SKF-97416] | 8 | 13 | 39 | 34 | 0 | 8 | 40 | 7 | 1 | 29 | 8 | 0 | 44 | 0 | 0 | 2 | 5 | 20 | 13 | 22
20 | Cl.NS(=O)(=O)c1cccc(Nc2cc(-c3ccc(F)cc3)n[nH]2)c1 [GW824645] | 0 | 0 | 35 | 0 | 0 | 0 | 15 | 0 | 0 | 0 | 100 | 0 | 22 | 3 | 0 | 0 | 0 | 0 | 1 | 31
21 | Nc1ncnc2c1ncn2-c1cccc2ccccc12 [SKF-97184] | 16 | 16 | 38 | 0 | 0 | 36 | 11 | 0 | 15 | 28 | 21 | 4 | 35 | 0 | 0 | 0 | 0 | 2 | 8 | 17
